Common to all, as to set-up: scale not given: direction of the effect not stated beside the values
Assay [1] deals with Protein translocase subunit SecA (Escherichia coli (strain K12)) (UniProt P10408). Put plainly: Assay to Identify E. coli SecA ATPase Inhibitors. The format is functional. The settings on record: 30 µM.
Assay [2] concerns the target T1, Ubiquitin-activating enzyme e1, putative (Leishmania donovani (strain BPK282A1)) (UniProt E9BSI1).
T1 sequence (whole entry): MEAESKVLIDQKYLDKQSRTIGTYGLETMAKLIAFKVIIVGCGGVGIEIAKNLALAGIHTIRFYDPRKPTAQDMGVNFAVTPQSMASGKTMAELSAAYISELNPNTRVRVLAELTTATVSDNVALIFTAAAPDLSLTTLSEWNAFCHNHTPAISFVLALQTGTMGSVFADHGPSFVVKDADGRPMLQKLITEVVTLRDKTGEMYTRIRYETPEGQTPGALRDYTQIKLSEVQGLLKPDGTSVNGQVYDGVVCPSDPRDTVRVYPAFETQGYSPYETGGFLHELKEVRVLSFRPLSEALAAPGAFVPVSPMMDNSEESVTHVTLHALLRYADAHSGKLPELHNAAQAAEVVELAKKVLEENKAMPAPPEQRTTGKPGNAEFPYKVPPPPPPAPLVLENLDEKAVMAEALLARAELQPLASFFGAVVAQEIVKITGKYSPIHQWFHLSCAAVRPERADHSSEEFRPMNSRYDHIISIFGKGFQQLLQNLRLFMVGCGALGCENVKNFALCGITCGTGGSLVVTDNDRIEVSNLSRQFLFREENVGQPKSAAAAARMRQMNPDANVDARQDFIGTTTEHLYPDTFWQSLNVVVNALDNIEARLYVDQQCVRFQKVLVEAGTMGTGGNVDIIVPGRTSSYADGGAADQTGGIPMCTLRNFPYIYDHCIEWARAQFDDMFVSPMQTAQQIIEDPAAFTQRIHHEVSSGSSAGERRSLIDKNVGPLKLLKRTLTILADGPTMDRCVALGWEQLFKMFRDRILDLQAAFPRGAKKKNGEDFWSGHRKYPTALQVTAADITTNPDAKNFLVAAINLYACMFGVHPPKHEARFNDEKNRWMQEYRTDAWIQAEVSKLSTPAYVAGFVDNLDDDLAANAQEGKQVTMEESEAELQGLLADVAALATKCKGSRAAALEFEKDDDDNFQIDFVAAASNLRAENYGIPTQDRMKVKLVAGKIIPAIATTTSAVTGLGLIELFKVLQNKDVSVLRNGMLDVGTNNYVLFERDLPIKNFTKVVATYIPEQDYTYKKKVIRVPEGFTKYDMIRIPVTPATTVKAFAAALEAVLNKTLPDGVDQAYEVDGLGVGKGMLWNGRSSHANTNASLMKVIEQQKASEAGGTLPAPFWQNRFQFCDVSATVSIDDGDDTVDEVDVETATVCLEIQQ
Kind of assay: Leishmania donovani Ubiquitin Activating Enzyme (LdE1). The format is functional. The settings on record: 30 µM.

The target of assay [3] is Sialic acid-binding Ig-like lectin 9 (Homo sapiens) (UniProt Q9Y336). Put plainly: Hs-Siglec9 ALPHAscreen SOP 20170721. To be noted: 10 µM. In general terms: In Alpha technology, singlet oxygen from a donor bead excites a nearby acceptor bead.
In another assay the test system is Trypanosoma cruzi. Put plainly: Trypanosoma cruzi phosphomannomutase and mannose-1-phosphate guanylyltransferase assay. The format is functional. To be noted: 10 µM.
The target of assay [4] is T2, Arginase-2, mitochondrial (Homo sapiens) (UniProt P78540).
T2 sequence (whole entry): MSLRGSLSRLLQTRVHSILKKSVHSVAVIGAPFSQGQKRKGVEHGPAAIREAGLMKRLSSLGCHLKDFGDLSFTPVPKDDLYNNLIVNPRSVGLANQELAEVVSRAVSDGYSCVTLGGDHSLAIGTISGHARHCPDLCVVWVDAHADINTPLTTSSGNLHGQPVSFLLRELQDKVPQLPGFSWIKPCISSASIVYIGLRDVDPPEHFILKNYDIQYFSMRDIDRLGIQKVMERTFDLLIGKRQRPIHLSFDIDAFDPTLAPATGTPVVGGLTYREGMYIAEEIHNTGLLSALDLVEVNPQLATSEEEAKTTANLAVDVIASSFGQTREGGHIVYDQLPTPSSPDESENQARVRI
Put plainly: in vitro enzyme assay to detect the production of urea directly proportional to the activity of Arginase II. Further: in the data most compounds retested in dose-response had high values. The format is functional. To be noted: 33.3 µM.

The target in assay [5] is T3, Proteasome subunit beta (Trypanosoma cruzi) (UniProt O96673).
T3 sequence (whole entry): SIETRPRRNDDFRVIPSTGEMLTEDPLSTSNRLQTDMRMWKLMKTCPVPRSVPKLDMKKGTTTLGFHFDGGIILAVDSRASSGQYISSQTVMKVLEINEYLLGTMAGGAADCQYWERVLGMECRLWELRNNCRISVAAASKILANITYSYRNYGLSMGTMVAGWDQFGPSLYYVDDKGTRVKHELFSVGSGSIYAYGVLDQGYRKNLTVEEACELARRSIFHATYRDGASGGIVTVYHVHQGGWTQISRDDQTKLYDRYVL
Kind of assay: Trypanosoma cruzi proteasome chymotrypsin-like activity (TcProtChymo) assay. Further: in the data most compounds retested in dose-response had high values. The settings on record: 9.37 µM. The format is functional.

The species entered for a further assay is Homo sapiens. Put plainly: To identify inhibition of the IFN signalling (Jak-Stat) pathway via expression of an eGFP reporter gene under the control of an IFN-stimulated response element (ISRE) containing MxA promoter. To be noted: 30 µM. The format is functional. For orientation: A reporter such as luciferase makes a cellular process visible.
In assay [6] the target is T4, Tyrosyl-tRNA synthetase, putative (Trypanosoma cruzi (strain CL Brener)) (UniProt Q4DSP6).
T4 sequence (whole entry): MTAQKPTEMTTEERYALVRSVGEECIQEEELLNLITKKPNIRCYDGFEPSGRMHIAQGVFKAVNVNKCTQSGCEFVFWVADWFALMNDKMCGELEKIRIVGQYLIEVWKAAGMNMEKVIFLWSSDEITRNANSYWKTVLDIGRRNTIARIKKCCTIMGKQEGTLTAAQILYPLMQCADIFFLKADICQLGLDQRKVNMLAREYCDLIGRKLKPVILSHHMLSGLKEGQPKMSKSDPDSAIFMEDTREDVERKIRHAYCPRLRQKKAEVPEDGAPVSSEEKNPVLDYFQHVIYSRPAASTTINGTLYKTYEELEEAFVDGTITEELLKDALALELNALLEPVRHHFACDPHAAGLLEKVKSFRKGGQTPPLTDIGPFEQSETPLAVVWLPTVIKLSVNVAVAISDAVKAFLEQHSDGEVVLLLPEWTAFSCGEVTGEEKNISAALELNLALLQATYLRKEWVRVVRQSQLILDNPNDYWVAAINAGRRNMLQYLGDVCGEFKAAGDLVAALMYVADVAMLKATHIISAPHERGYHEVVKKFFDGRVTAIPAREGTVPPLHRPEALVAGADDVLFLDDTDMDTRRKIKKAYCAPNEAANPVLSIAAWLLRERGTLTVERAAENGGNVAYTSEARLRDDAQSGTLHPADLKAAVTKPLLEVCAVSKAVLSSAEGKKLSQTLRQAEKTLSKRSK
Put plainly: Trypanosoma cruzi tyrosyl tRNA synthetase (TcYRS) _High Tyrosine SOP. Further: in the data most compounds retested in dose-response had high values. The format is functional. The settings on record: 30 µM.

Assay [7] concerns the target T4, Tyrosyl-tRNA synthetase, putative (Trypanosoma cruzi (strain CL Brener)). Kind of assay: Trypanosoma cruzi tyrosyl tRNA synthetase (TcYRS) SOP. The format is functional. The settings on record: 30 µM.
The target in assay [8] is Chromo domain-containing protein 1 (Saccharomyces cerevisiae (strain ATCC 204508 / S288c) (Baker's yeast)) (UniProt P32657). Kind of assay: ScCHD-1 Enzyme Inhibition Assay. Further: in the data most compounds retested in dose-response had high values. To be noted: 30 µM. The format is functional.

Each structure is given as a SMILES string. For some assays here: Potency and affinity values are given separately.

Sequence of Sialic acid-binding Ig-like lectin 9 (Homo sapiens) (Q9Y336 whole entry): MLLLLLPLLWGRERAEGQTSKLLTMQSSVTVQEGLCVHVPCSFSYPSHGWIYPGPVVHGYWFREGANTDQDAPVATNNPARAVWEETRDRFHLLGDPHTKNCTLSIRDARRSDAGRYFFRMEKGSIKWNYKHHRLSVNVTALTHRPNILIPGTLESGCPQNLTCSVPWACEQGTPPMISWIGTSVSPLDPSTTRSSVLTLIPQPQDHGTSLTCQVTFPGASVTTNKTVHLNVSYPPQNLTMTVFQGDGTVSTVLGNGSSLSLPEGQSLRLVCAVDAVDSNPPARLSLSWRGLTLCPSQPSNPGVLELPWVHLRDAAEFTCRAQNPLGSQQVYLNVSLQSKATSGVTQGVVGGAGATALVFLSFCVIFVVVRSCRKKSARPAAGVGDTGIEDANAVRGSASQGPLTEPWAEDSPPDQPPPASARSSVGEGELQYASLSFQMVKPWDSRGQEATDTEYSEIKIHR
Sequence of Chromo domain-containing protein 1 (Saccharomyces cerevisiae (strain ATCC 204508 / S288c) (Baker's yeast)) (P32657 whole entry, the tested form may be a part): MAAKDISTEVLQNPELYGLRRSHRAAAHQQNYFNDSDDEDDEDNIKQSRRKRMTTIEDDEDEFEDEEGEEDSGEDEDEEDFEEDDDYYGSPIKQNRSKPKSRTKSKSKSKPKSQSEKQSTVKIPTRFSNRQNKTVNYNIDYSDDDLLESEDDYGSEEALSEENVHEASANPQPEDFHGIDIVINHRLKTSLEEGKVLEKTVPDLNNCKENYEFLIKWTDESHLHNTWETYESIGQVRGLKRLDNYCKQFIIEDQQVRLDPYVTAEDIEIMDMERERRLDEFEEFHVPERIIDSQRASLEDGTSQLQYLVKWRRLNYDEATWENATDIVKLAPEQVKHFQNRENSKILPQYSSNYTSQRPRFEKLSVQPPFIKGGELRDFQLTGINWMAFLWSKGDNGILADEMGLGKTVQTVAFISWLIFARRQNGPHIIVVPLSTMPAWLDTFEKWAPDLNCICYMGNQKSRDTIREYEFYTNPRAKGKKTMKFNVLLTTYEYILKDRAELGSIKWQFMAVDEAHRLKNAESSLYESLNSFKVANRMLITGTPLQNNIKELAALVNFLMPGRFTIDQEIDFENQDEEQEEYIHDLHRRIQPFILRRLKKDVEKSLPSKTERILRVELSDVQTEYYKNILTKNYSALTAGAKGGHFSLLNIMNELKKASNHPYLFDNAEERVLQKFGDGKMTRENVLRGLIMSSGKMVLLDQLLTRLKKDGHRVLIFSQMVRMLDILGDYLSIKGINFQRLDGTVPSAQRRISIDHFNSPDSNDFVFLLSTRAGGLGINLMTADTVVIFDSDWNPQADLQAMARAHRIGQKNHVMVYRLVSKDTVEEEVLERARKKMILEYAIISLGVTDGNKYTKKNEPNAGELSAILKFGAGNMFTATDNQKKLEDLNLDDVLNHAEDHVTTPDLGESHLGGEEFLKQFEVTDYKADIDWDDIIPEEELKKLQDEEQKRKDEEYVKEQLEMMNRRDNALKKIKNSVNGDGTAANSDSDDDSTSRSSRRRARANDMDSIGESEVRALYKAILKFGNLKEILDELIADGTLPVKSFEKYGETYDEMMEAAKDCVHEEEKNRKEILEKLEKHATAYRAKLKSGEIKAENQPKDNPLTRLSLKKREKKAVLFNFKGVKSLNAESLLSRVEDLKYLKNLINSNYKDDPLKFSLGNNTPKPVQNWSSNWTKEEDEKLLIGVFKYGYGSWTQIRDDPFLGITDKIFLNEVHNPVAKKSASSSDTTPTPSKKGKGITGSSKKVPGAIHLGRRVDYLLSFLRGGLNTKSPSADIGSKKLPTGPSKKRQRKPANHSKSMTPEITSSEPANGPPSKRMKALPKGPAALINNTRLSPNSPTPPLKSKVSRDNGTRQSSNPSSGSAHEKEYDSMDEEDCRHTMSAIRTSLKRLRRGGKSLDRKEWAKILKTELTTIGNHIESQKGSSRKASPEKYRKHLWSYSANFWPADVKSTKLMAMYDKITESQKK
Sequence of Protein translocase subunit SecA (Escherichia coli (strain K12)) (P10408 whole entry): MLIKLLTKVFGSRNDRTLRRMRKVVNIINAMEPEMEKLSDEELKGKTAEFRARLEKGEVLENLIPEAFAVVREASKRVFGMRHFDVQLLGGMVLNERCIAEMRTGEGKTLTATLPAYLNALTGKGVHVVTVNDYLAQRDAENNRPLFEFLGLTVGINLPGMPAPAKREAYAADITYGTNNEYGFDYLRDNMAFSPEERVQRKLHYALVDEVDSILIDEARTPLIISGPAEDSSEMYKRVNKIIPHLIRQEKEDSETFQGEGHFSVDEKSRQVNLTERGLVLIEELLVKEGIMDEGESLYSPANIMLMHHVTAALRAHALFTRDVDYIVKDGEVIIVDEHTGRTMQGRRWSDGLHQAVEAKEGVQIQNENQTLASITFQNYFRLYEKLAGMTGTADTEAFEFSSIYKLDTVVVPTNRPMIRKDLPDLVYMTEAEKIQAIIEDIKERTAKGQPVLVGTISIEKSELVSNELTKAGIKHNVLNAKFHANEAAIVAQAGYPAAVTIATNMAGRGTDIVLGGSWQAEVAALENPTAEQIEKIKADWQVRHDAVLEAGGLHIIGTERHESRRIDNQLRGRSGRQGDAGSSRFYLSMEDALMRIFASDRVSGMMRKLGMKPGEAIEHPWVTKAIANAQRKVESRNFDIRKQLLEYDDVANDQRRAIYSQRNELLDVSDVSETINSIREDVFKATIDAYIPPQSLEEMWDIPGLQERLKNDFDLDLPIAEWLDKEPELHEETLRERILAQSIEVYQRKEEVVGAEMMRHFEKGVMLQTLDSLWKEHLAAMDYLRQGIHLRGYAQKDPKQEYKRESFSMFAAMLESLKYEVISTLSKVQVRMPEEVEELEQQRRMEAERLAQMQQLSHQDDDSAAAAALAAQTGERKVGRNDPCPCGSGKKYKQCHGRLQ

`CN(CC1CCCCC1)C(=O)c1ccc(-n2ncc(C#N)c2N)cc1`: the Percent Effect in [1] was -0.675%; in assay [2] it was 2.6%; in [3], -3.53%; with Trypanosoma cruzi it was -9.33%; in assay [4], -9.22%; in [5], 7.37%. The Percent Effect is 48.7% in the assay filed under Homo sapiens, 4.9% in assay [6], 16.5% in assay [7] and -3.77% in assay [8].
For the compound `CN(C)c1ccc(C(=O)N2CCN(Cc3cscn3)CC2)cc1F`, the Percent Effect in assay [1] came out at 0.885%; in assay [2], 13%; in assay [3], 8.14%; with Trypanosoma cruzi, 1.31%; in [4] it was 3.07%; in [5] it was 9.12%. Besides, the Percent Effect in the assay listed under Homo sapiens is -8.07%; in [6], -10.8%; in [7] it was 23.5%; in [8] it was -2.52%.
As to `CCCn1ncc2c(C(=O)Nc3n[nH]c(SC)n3)cc(C3CC3)nc21`, the Percent Effect is -0.744% in assay [1]; 14.7% in assay [2]; -0.527% in assay [3]; -0.395% in the assay on Trypanosoma cruzi; -13.7% in [4]; 11.8% in [5]. The Percent Effect in the assay filed under Homo sapiens is 13.4%; in assay [6], -10.6%; in assay [7] it was 17.5%; in assay [8], -26.6%.
As to `Cc1cc(C)n(CCC(=O)N2CCCC(n3cncn3)C2)n1` (stereo not given), the Percent Effect in assay [1] is -6.39%; in assay [2], 10.7%; in assay [3], 6.15%; in the assay on Trypanosoma cruzi, 2.01%; in [4], -3.99%; in [5] it was 5.68%. Further, the Percent Effect in the assay listed under Homo sapiens was -5.14%; in assay [6], 5.79%; in assay [7], 15.4%; in assay [8] it was -9.86%.
For the compound `Cc1nc(CN(C)C2CCN(CCCOc3ccccc3)C2)no1` (stereo not given), the Percent Effect was 0.729% in assay [1]; 23.4% in [2]; -1.5% in assay [3]; 2.42% with Trypanosoma cruzi; -5.94% in [4]; 20.9% in assay [5]. Further, the Percent Effect is 8.47% in the assay listed under Homo sapiens, 8.82% in [6], 21.2% in [7] and -11.3% in [8].
For the compound `Cc1cnn(CC2CCCN2CC(=O)Nc2cc(C(C)(C)C)no2)c1` (stereo not given), the Percent Effect in assay [1] was -3.74%; in [2], 13%; in [3] it was 2.37%; in the assay with Trypanosoma cruzi, 3.73%; in assay [4], -0.615%; in [5], 6.84%. In addition, the Percent Effect is 2.79% in the assay filed under Homo sapiens, 7.84% in [6], 28.2% in assay [7] and -8.5% in assay [8].
As for `CN(CC(=O)N1CCCN(Cc2cscn2)CC1)c1cnccn1`, the Percent Effect was 0.471% in assay [1]; -18.2% in assay [2]; 7.79% in assay [3]; -4.29% in the assay with Trypanosoma cruzi; -3.07% in assay [4]; 0.351% in assay [5]. Moreover, the Percent Effect in the assay filed under Homo sapiens was 9.75%; in assay [6], 0%; in [7], 4.71%; in assay [8] it was 5.41%.
As to `O=C(c1ccnnc1)N1CCC2(CC1)CC(N1CCOCC1)C2`, the Percent Effect in assay [1] is 0.141%; in assay [2], 14.3%; in [3], -2.15%; in the assay with Trypanosoma cruzi, -2.25%; in assay [4], 5.48%; in assay [5] it was 13.8%. In addition, the Percent Effect in the assay filed under Homo sapiens is 22.2%; in assay [6], 4.83%; in assay [7] it was 2.5%; in assay [8], -8.83%.
Regarding `O=C(NCC(=O)N1CCCCC1)c1ccoc1`, the Percent Effect is 2.38% in assay [1]; 13% in [2]; 0.0749% in assay [3]; -7.46% in the assay on Trypanosoma cruzi; 2.25% in [4]; 17.2% in assay [5]. The Percent Effect is 18.2% in the assay filed under Homo sapiens, 4.9% in [6], 18.8% in [7] and -8.97% in assay [8].
Regarding `Cc1cncc(C2CCCN(C(=O)c3c[nH]c(=O)[nH]c3=O)C2)n1` (stereo not given), the Percent Effect was 0.496% in assay [1]; 9.33% in assay [2]; -0.809% in assay [3]; -4.14% with Trypanosoma cruzi; 0.885% in [4]; 7.06% in assay [5]. Also, the Percent Effect in the assay filed under Homo sapiens is 6.63%; in [6] it was 4.23%; in assay [7], 10%; in assay [8], -18.3%.
As to `O=C(NCCc1coc(-c2ccc(F)cc2)n1)NC1CCC(O)CC1` (stereo not given), the Percent Effect was -5.41% in assay [1]; 21.3% in assay [2]; 5.86% in [3]; 5.82% with Trypanosoma cruzi; -0.887% in assay [4]; 15.7% in [5]. The Percent Effect in the assay filed under Homo sapiens was 6.59%; in assay [6], 5.79%; in assay [7], 15.4%; in assay [8] it was -15.6%.

The values above are taken from ChEMBL document CHEMBL3988442, “University of Dundee, Small-Polar-MMV Screening Library” (2021).
